# Results as given in ChEMBL document CHEMBL3988442, “University of Dundee, Small-Polar-MMV Screening Library” (2021).
# In all, about 69,000 compounds went through this assay and about 1,000 (1.4%) showed an effect of 50% or more. Shown is part of a subset that was picked to be rich in strong results.
# Tested on: Leishmania donovani
# Assay: Leishmania intramacrophage assay
# Assay type: functional, organism-based
# Set-up: scale not given: in the data most compounds retested in dose-response had high values
smiles,measurement,setting,value
CCN(C)c1ncnc2c1CCN(Cc1ccncc1)CC2.O=C(O)C(F)(F)F.O=C(O)C(F)(F)F.O=C(O)C(F)(F)F,Percent Effect,"30.3 µM, […]",31.79%
CCn1cc(CN(C)S(=O)(=O)c2ccccc2)cn1,Percent Effect,"30.3 µM, […]",11.15%
CCn1cc(CN(C)S(=O)(=O)c2cnn(C)c2)cn1,Percent Effect,"30.3 µM, […]",50.44%
CCn1cc(CN(C)S(=O)(=O)c2ccc(Cl)cc2)cn1,Percent Effect,"30 µM, 30.03 µM",2.361%
C[C@@H]1CN(Cc2ccoc2)C[C@]12CCN(CC(=O)N(C)C)C2=O.O=C(O)C(F)(F)F,Percent Effect,"30.3 µM, […]",1.993%
NC(=O)c1ccnc(N2CCCC(CO)(Cc3ccc(F)cc3)C2)c1 (configuration not stated),Percent Effect,"30.3 µM, […]",16.75%
O=S(=O)(CCCN1CCOC(Cn2cccn2)C1)c1ccccc1 (configuration not stated),Percent Effect,"30.3 µM, […]",8.687%
Cc1noc([C@H]2COC[C@H]3CN(C(=O)Cc4cccc(F)c4)C[C@H]32)n1,Percent Effect,"30.3 µM, […]",29.86%
Cc1noc(C)c1CN(C)C(=O)c1cnc(C2CC2)nc1O,Percent Effect,"30.3 µM, […]",65.78%
Cc1noc(C)c1CN(C)C(=O)c1ccc(O)nc1,Percent Effect,30 µM,24.33%
Cc1noc(C)c1CN(C)C(=O)c1ccc(NC2CC2)nc1,Percent Effect,"30 µM, 30.03 µM",24.65%
CSCC(=O)N1C[C@H]2CC[C@@H]1CN(Cc1ccccc1)C2,Percent Effect,"30 µM, 30.03 µM",50.94%
O=C(CC(F)(F)F)N1C[C@H]2CC[C@@H]1CN(Cc1ccccc1)C2,Percent Effect,"30.3 µM, […]",17.26%
O=C(CSc1ncccn1)N1C[C@H]2CC[C@@H]1CN(Cc1ccncc1)C2,Percent Effect,"30 µM, 30.03 µM",54.88%
O=C(CSc1ccncc1)N1C[C@H]2CC[C@@H]1CN(Cc1cccnc1)C2,Percent Effect,"30 µM, 30.03 µM",35.98%
O=C(CSc1ccccc1)N1C[C@H]2CC[C@@H]1CN(Cc1ccncc1)C2,Percent Effect,"30.3 µM, […]",14.29%
CCOC(=O)N1C[C@H]2CC[C@@H]1CN(Cc1ccccc1)C2,Percent Effect,"30.3 µM, […]",27.53%
[O-][S+](Cc1c(F)cccc1Cl)Cc1nnnn1C1CC1 (configuration not stated),Percent Effect,"30.3 µM, […]",-31.87%
COCCC(C)NC(=O)c1cc(Br)c2c(c1)OCCO2 (configuration not stated),Percent Effect,30 µM,12.78%
Cc1nc(COc2cccc(C#N)c2)no1,Percent Effect,"30 µM, 30.03 µM",-12.6%
Cc1n[nH]c(C2CN(CC(=O)NCCc3ccccc3C)CCO2)n1 (configuration not stated),Percent Effect,"30.3 µM, […]",-38.97%
CCCc1cncnc1N1CCC(NCc2ccncc2)CC1,Percent Effect,"30.3 µM, […]",-13.54%
CCCc1cncnc1N1CCC(NCc2cc3ccccc3[nH]2)CC1,Percent Effect,"30.3 µM, […]",84.37%
CCCc1cncnc1N1CCC(NCc2ccc(O)cc2)CC1,Percent Effect,"30.3 µM, […]",-3.143%
CC(=O)N1CCN(c2cc(C3CN(C(C)=O)CCO3)nc(C)n2)CC1 (configuration not stated),Percent Effect,"30.3 µM, […]",2.386%
CC(C)c1ccc(C#N)c(N2CC(C)(C)[C@@](C)(O)C2)n1,Percent Effect,"30.3 µM, […]",3.251%
Cc1cc(C)n(CC2CN(CCOc3ccccc3C#N)CCO2)n1 (configuration not stated),Percent Effect,30 µM,10.79%
CCn1ncc2c1C(COC)CN(c1ncc(F)cn1)C2.O=C(O)C(F)(F)F.O=C(O)C(F)(F)F (configuration not stated),Percent Effect,"30.3 µM, […]",50.28%
CCn1ncc2c1C(COC)CN(Cc1ccc(F)cc1)C2.O=C(O)C(F)(F)F.O=C(O)C(F)(F)F (configuration not stated),Percent Effect,"30.3 µM, […]",-25.2%
COCC1CN(c2ncc(F)cn2)Cc2cnn(C)c21.O=C(O)C(F)(F)F.O=C(O)C(F)(F)F (configuration not stated),Percent Effect,"30.3 µM, […]",22.2%
CCOC1COC2(CCN(S(=O)(=O)c3cccc(F)c3)CC2)C1 (configuration not stated),Percent Effect,"30 µM, 30.03 µM",-15.08%
COC1COC2(CCN(S(=O)(=O)c3ccc(F)cc3)CC2)C1 (configuration not stated),Percent Effect,"30.3 µM, […]",5.953%
CCOC1COC2(CCN(S(=O)(=O)c3cccc(C)c3)CC2)C1 (configuration not stated),Percent Effect,"30.3 µM, […]",23.7%
Cc1cccc(S(=O)(=O)N2CCC3(CC2)CC(N(C)C)CO3)c1 (configuration not stated),Percent Effect,"30.3 µM, […]",50.39%
CN(C)C1COC2(CCN(S(=O)(=O)c3ccc(F)cc3)CC2)C1.O=C(O)C(F)(F)F (configuration not stated),Percent Effect,"30.3 µM, […]",52.86%
CCOC1COC2(CCN(S(=O)(=O)c3ccc(F)cc3)CC2)C1 (configuration not stated),Percent Effect,"30.3 µM, […]",12.78%
CC(Oc1ccccc1C#N)C(=O)NC1CC1 (configuration not stated),Percent Effect,"30.3 µM, […]",8.957%
Cc1cnn(C2CN(c3nc(C)cc(N(C)C)n3)C2)c1,Percent Effect,"30.3 µM, […]",24.16%
CN(Cc1noc2c1CCCC2)C(=O)CN1C(=O)COc2ccccc21,Percent Effect,"30.3 µM, […]",18.25%
CC1CCN(CC(=O)N(C)CCc2noc(C3CC3)n2)C1=O (configuration not stated),Percent Effect,"30.3 µM, […]",26.42%
CN(CCc1noc(C2CC2)n1)C(=O)CN1C(=O)COc2ccccc21,Percent Effect,"30.3 µM, […]",99.57%
CC(C)Oc1ncccc1CNC(=O)c1ccccn1,Percent Effect,"30.3 µM, […]",-8.458%
CN(Cc1ccc(F)c(F)c1)Cc1cc2c(cc1Br)OCCO2,Percent Effect,"30.3 µM, […]",17.19%
c1coc(CNCC2Cn3nncc3CO2)c1 (configuration not stated),Percent Effect,"30.3 µM, […]",55.14%
Cc1ccc(CNCC2Cn3nncc3CO2)o1 (configuration not stated),Percent Effect,"30.3 µM, […]",8.133%
c1cc(CNCC2Cn3nncc3CO2)ccn1 (configuration not stated),Percent Effect,"30.3 µM, […]",1.96%
CCNc1ccnc(NCC2(N(C)C)CCOCC2)n1,Percent Effect,"30.3 µM, […]",31.76%
CCc1ncc(C(=O)N2CC(Oc3ccccc3Cl)C2)cn1,Percent Effect,"30.3 µM, […]",18.16%
COCCN1C[C@H]2CCN(C(=O)c3cc(C)on3)CC[C@H]2S1(=O)=O,Percent Effect,"30.3 µM, […]",-11.97%
Cc1ccc(CNC(=O)NCc2csc(C)n2)cn1,Percent Effect,"30 µM, 30.03 µM",22.66%
Cc1nnc2n1CCN(CCCS(=O)(=O)c1ccccc1)C2,Percent Effect,"30.3 µM, […]",27.12%
CN(C)c1ncnc2c1CCN(CC1CCOCC1)CC2.O=C(O)C(F)(F)F,Percent Effect,"30.3 µM, […]",3.553%
CCN(C)c1ncnc2c1CCN(CC1CCOC1)CC2.O=C(O)C(F)(F)F (configuration not stated),Percent Effect,"30.3 µM, […]",-1.105%
CCN(CC)c1ncnc2c1CCN(CC1CCOCC1)CC2.O=C(O)C(F)(F)F,Percent Effect,"30.3 µM, […]",50.25%
Cc1ccc(CN2CCn3c(CNS(C)(=O)=O)nnc3C2)s1,Percent Effect,"30.3 µM, […]",21.51%
COc1cc(OC)nc(N2CCC3(CC2)OCCCC3O)n1 (configuration not stated),Percent Effect,"30.3 µM, […]",12.31%
c1cc(-c2ccc(CN3CCCC4(CCNC4)C3)s2)[nH]n1 (configuration not stated),Percent Effect,"30.3 µM, […]",24.83%
Fc1cnccc1CN1CCCC2(CCN(c3ncccn3)CC2)C1.O=C(O)C(F)(F)F,Percent Effect,"30.3 µM, […]",6.498%
CC(NCCN1CCC(N(C)C)CC1)c1ccc(Cl)s1 (configuration not stated),Percent Effect,"30.3 µM, […]",43.03%
CC(NCCN1CCC(N(C)C)CC1)c1ccc(F)cc1N(C)C (configuration not stated),Percent Effect,"30.3 µM, […]",15.55%
Cc1cc(Br)cnc1NCCN1CCC(N(C)C)CC1,Percent Effect,"30.3 µM, […]",96.65%
CC(=O)N1CCN(CCNc2ncc(Br)cc2C)CC1,Percent Effect,"30.3 µM, […]",1.457%
Cc1cc(C(C)NCCN2CCC(N(C)C)CC2)c(C)s1 (configuration not stated),Percent Effect,"30.3 µM, […]",59.42%
COC1CCN(CCNc2ncc(Br)cc2C)CC1,Percent Effect,"30.3 µM, […]",-8.998%
COCCN1CCN(Cc2c(C3CCNCC3)[nH]c3ncccc23)CC1.Cl,Percent Effect,"30.3 µM, […]",15.04%
Cn1cc(CN2CCc3onc(C(=O)Nc4cccnc4)c3C2)cn1,Percent Effect,"30.3 µM, […]",24.89%
CC(C)(C)C(=O)N1CCC(c2cnc(-c3cn[nH]c3)cn2)CC1,Percent Effect,"30.3 µM, […]",-18.54%
COc1ccc(Cl)cc1CS(=O)(=O)Cc1nc(C2CC2)no1,Percent Effect,"30.3 µM, […]",28.37%
COc1ccc(Cl)cc1CS(=O)(=O)Cc1noc(C)n1,Percent Effect,"30.3 µM, […]",34.45%
COc1ccc(Cl)cc1CS(=O)(=O)Cc1nc(C)no1,Percent Effect,"30.3 µM, […]",60.61%
O=C(NCCN1CCOCC1)c1cc(-c2ccccc2Cl)[nH]n1,Percent Effect,"30.3 µM, […]",-6.582%
CC(C)c1noc(CN2CCN(C(=O)c3ccncc3F)CC2)n1,Percent Effect,30 µM,25.95%
O=C1C(N2CCN(c3ccc(O)cc3)CC2)CCN1C1CCOCC1 (configuration not stated),Percent Effect,"30.3 µM, […]",-7.233%
O=C(Nc1ccc(CC(=O)N2CCSCC2)cc1)NC1CCCC1,Percent Effect,"30.3 µM, […]",-9.117%
O=C(Nc1ccc(CC(=O)N2CCSCC2)cc1)NC1CC1,Percent Effect,"30.3 µM, […]",50.93%
O=C(Nc1ccc(CC(=O)N2CCCC2)cc1)NC1CC1,Percent Effect,"30.3 µM, […]",15.08%
O=C1[C@H]2CC[C@H](CN(C3CSCCSC3)C2)N1Cc1cscn1,Percent Effect,"30 µM, 30.03 µM",-11.37%
CN(C)CCN1CCCC12CCN(Cc1nccn1C)CC2.O=C(O)C(F)(F)F.O=C(O)C(F)(F)F.O=C(O)C(F)(F)F,Percent Effect,"30.3 µM, […]",52.43%
Cn1ccnc1CN1CCC2(CC(=O)N(c3ccsc3)C2)C1.O=C(O)C(F)(F)F (configuration not stated),Percent Effect,"30.3 µM, […]",19.56%
Cn1cc(CN2CCCC23CCN(Cc2nccn2C)CC3)cn1.O=C(O)C(F)(F)F.O=C(O)C(F)(F)F,Percent Effect,"30.3 µM, […]",22.67%
Cc1cccc(N2CC3(CCN(Cc4nccn4C)C3)CC2=O)c1.O=C(O)C(F)(F)F (configuration not stated),Percent Effect,"30.3 µM, […]",24.22%
CN1CC(=O)N(c2cnn(C)c2)CC12CCN(Cc1nccn1C)C2.O=C(O)C(F)(F)F.O=C(O)C(F)(F)F (configuration not stated),Percent Effect,"30 µM, 30.03 µM",3.871%
Cc1ccc(N2CC3(CCN(Cc4nccn4C)C3)CC2=O)s1.O=C(O)C(F)(F)F (configuration not stated),Percent Effect,"30.3 µM, […]",55.03%
Cn1ccc(CN2CCCC23CCN(Cc2nccn2C)CC3)n1.O=C(O)C(F)(F)F.O=C(O)C(F)(F)F,Percent Effect,"30.3 µM, […]",27.16%
Cc1ccccc1N1CC2(CCN(Cc3nccn3C)C2)CC1=O.O=C(O)C(F)(F)F (configuration not stated),Percent Effect,"30.3 µM, […]",-1.583%
Cn1cc(N2CC3(CCN(Cc4nccn4C)C3)CC2=O)cn1.O=C(O)C(F)(F)F (configuration not stated),Percent Effect,"30.3 µM, […]",58.91%
OC(COCc1ccccc1Cl)CN1CCC(c2ccn[nH]2)CC1 (configuration not stated),Percent Effect,30 µM,17.67%
O=C(Cc1csc(-c2ccsc2)n1)N1CCN(c2cnccn2)CC1,Percent Effect,30 µM,8.045%
Cc1cc(C(=O)N2CCn3cc(CN(C)C)nc3C2)no1,Percent Effect,"30.3 µM, […]",18.85%
CC(O)CN1CCN(C(=O)c2ccn(-c3ccc(F)cc3)n2)CC1 (configuration not stated),Percent Effect,"30.3 µM, […]",-32.18%
Cn1ccc(C(=O)N2CCC(Cc3cnc4[nH]ccc4c3)CC2)n1,Percent Effect,"30 µM, 30.03 µM",27.84%
CO[C@@H]1CC[C@@H](N(C)C(=O)COc2ccc(F)cc2)[C@H]1O,Percent Effect,"30 µM, 30.03 µM",-20.57%
Cc1ccc(C)c(Oc2cc(-n3nc(C)c(C#N)c3N)nc(C)n2)c1,Percent Effect,"30.3 µM, […]",6.945%
CCc1nn(-c2cc(Oc3cc(C)ccc3C)nc(C)n2)c(N)c1C#N,Percent Effect,"30.3 µM, […]",18.36%
CCc1nn(-c2cc(Oc3cc(C)ccc3C)ncn2)c(N)c1C#N,Percent Effect,"30.3 µM, […]",55.59%
NCC(=O)N1CCCC(O)(CN2CCN(c3ccccc3)CC2)CC1 (configuration not stated),Percent Effect,"30.3 µM, […]",24.84%
Cc1nc(CNC(=O)N2CCN(c3ccc(Cl)cn3)CC2)no1,Percent Effect,"30.3 µM, […]",-6.718%
Cc1nc(CN2CCN(c3ccc(Cl)cn3)CC2)no1,Percent Effect,"30.3 µM, […]",51.54%
CSCCCN1CCN(c2ccc(Cl)cn2)CC1,Percent Effect,"30.3 µM, […]",30.03%
Cc1nc(CN2CCN(Cc3nccn3C)CC2)no1,Percent Effect,"30 µM, 30.03 µM",11.72%
Clc1ccc(N2CCN(CCCN3CCCCC3)CC2)nc1,Percent Effect,"30.3 µM, […]",68.75%
CS(=O)(=O)CCN1CCN(c2ccc(Cl)cn2)CC1,Percent Effect,"30.3 µM, […]",0.04205%
